Data: PubChem BioAssay AID1347076 (National Center for Advancing Translational Sciences (NCATS), 2019)
Out of some 400,000 compounds screened, about 13,000 (3.2%) were called active. About 18% were inconclusive and are not listed. The call rests on the fitted dose curve; in most records, active means well fitted cell-killing curve with a large enough effect; inconclusive means small, poorly fitted or top-dose-only effect, or effect the other way; inactive means flat fitted curve, though single readings scatter. The entries come from a sample that favours actives as a whole. Where a call stands in place of a potency, no number is given.

Assay: qHTS assay for MDR1-selective chemotherapeutics: Primary screen using the drug-selected MDR subline cells KB-V1; further: nearly all actives have a fitted effect of over 60% in size
Details: KB-V1 MDR cells viability, CellTiter-Glo, 72 h; series mostly up to 46.1 µM
Procedure, shortened: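 Cytotoxicity via CellTiter-Glo luminescence after 72 h compound exposure at 37 degrees C. Cells: drug-selected KB-V1 line, DMEM phenol-red free plus 10% FBS. Compounds tested at multiple concentrations; normalized data fitted to concentration-effect curves.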
Potency means the concentration at half of the fitted maximal effect.

**Q.** With `N#Cc1ccccc1-n1c(N)c(C(=O)N2CCCC2)sc1=S` as the molecule, how does the Potency read?
**A.** 16.4 µM (active)

**Q.** Which Potency does the source give for `COC(=O)c1c(-c2cccs2)csc1NC(=O)CSc1ncnc2sc(C)c(C)c12` here?
**A.** 18.4 µM (active)

**Q.** With `COc1cccc(C(NC(C)=O)c2nc(-c3cnc4ccccc4c3)cs2)c1` (centres undefined) as the molecule, how does the Potency read?
**A.** inactive

**Q.** For `CCCSc1nc2sc3c(c2c(=O)n1-c1cccc(Br)c1)CC(C)(C)OC3`, which Potency is on record?
**A.** inactive

**Q.** For `Cc1ccnc(N2CCCC(C(=O)NC3CC3)C2)n1` (centres undefined), which Potency is on record?
**A.** inactive

**Q.** With `COCCNc1ncnc2c1ncn2[C@H]1CN(Cc2ccc(OC)cc2)C[C@@H](CO)O1` as the molecule, how does the Potency read?
**A.** inactive

**Q.** With `COc1ccc(-c2nn(-c3ccccc3)cc2C(=O)Nc2nccs2)cc1OC` as the molecule, how does the Potency read?
**A.** inactive

**Q.** Which Potency does the source give for `O=C(Cc1ccccc1)NCc1ccc(F)cc1` here?
**A.** inactive

**Q.** Which Potency does the source give for `Cc1c(C(=O)NC2CCCCC2)oc2ccccc12` here?
**A.** inactive

**Q.** For `O=c1c2c(nc3n1CCCCC3)sc1c(O)cccc12`, which Potency is on record?
**A.** inactive

**Q.** Which Potency does the source give for `CC(=O)Nc1ccc(NC(=O)CSCc2cnn(-c3ccccc3)c2-n2cccc2)cc1` here?
**A.** inactive

**Q.** For `CCCCN(CC)C(=O)c1c[nH]c2ccc(S(=O)(=O)Nc3cccc(OC)c3)cc2c1=O`, which Potency is on record?
**A.** inactive

**Q.** With `O=C(CN1C(=O)NC2(CCc3ccccc32)C1=O)NC1CCCCC1` (centres undefined) as the molecule, how does the Potency read?
**A.** inactive

**Q.** For `Cc1ccc(O)c(NC(=O)c2cc(-c3ccc(F)cc3)no2)c1`, which Potency is on record?
**A.** inactive

**Q.** Which Potency does the source give for `COc1ccc(Cl)cc1NC(=O)COC(=O)C(CC(C)C)N1C(=O)C2CC=CCC2C1=O` (centres undefined) here?
**A.** 10.3 µM (active)

**Q.** For `CCCCC(CCC(=O)Nc1ccc(C(=O)OCC)cc1)C(=O)O` (centres undefined), which Potency is on record?
**A.** inactive

**Q.** Which Potency does the source give for `CCCCNC(=O)C1CCCN(c2nnc(C)c3c(C)n(-c4ccc(Cl)cc4)nc23)C1` (centres undefined) here?
**A.** inactive

**Q.** With `CCOC(=O)c1cccc(NC(=O)C(Cc2ccccc2)NS(=O)(=O)c2cccc3nsnc23)c1` (centres undefined) as the molecule, how does the Potency read?
**A.** inactive

**Q.** For `C=CCn1c2c(c3ccccc31)CCC2`, which Potency is on record?
**A.** inactive

**Q.** Which Potency does the source give for `CCOC(=O)C1C(=O)NC(N2CCN(c3ccccc3)CC2)=NC1c1ccco1` (centres undefined) here?
**A.** inactive

**Q.** Which Potency does the source give for `CC1(C)Cc2cccc(OCC(=O)N3CCN(c4ccc([N+](=O)[O-])cc4)CC3)c2O1` here?
**A.** 2.59 µM (active)

**Q.** With `CC1=C(C(=O)OCC(C)C)C(c2ccc(OCc3ccccc3)cc2)N2C(=O)CCSC2=N1` (centres undefined) as the molecule, how does the Potency read?
**A.** inactive

**Q.** Which Potency does the source give for `Nc1ncnc2c1ncn2[C@@H]1O[C@H](CNC(=O)[C@H](N)Cc2cccnc2)[C@@H](O)[C@H]1O` here?
**A.** inactive

**Q.** With `Nc1cc(N2CCCCCC2)c2nonc2c1[N+](=O)[O-]` as the molecule, how does the Potency read?
**A.** 8.2 µM (active)

**Q.** For `N#Cc1ccc(C2N=C(c3ccccc3)NO2)cc1` (centres undefined), which Potency is on record?
**A.** 18.4 µM (active)

**Q.** Which Potency does the source give for `COc1ccc(-c2cc3nc(NCCOc4ccccc4)ccn3n2)cc1` here?
**A.** inactive

**Q.** Which Potency does the source give for `Cc1cc2nc(-c3ccc(Cl)cc3)c(Cc3cccc(F)c3)n2c(C)c1Br` here?
**A.** inactive

**Q.** For `OCCN1CCN(c2ncnc3c2ncn3[C@H]2CN(Cc3ccco3)C[C@@H](CO)O2)CC1`, which Potency is on record?
**A.** inactive

**Q.** With `CC1(Oc2ccc(Cl)cc2)CCN(Cc2csc3ccccc23)C1` (centres undefined) as the molecule, how does the Potency read?
**A.** inactive
